The panel holds about 79,000 compounds, 15% with a hit somewhere; the sample as a whole holds those more often. A number with no mark means an inactive call. The source made the active and inactive calls. No stated cut-off is given here; in the data, active means growth inhibition above about 70%; inactive means the rest.

This note sets out measurements from PubChem BioAssay (NCI).

The nature of assay [1]: NCI Yeast Anticancer Drug Screen. Data for the rad50 strain (AID 155).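 Further: 0% = growth of vehicle-only cultures of the same strain.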 Particulars: S. cerevisiae rad50 strain growth inhibition, stronger effect = higher value. Summed up: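 DNA repair mutant yeast, compound exposure, growth read-out; inhibition is taken relative to vehicle.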
The nature of assay [2]: NCI Yeast Anticancer Drug Screen. Data for the mec2-1 strain (AID 157). The note with it: S. cerevisiae mec2-1 strain, stronger effect = higher value. Summed up: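 Vehicle-treated cultures served as reference for growth inhibition of compound-exposed mec2-1 yeast.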
Assay [3] can be described thus: NCI Yeast Anticancer Drug Screen. Data for the sgs1 mgt1 strain (AID 161).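 Further: 0% = growth of cultures given vehicle only.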 The note with it: S. cerevisiae sgs1 mgt1 strain, stronger effect = higher value. Summed up:
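Test agents were incubated with a DNA-repair-mutant yeast strain. Growth was then read and compared against vehicle-treated controls.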

Assay [4] is described as follows: NCI Yeast Anticancer Drug Screen. Data for the cln2 rad14 strain (AID 165).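 Further: 0% = growth equal to vehicle treated cultures.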 Particulars: S. cerevisiae cln2 rad14 strain, stronger effect = higher value. An outline of the steps:
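Each compound was tested on cln2 rad14 yeast. Inhibition of growth was calculated against vehicle-exposed controls.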

Assay [5] can be described thus: NCI Yeast Anticancer Drug Screen. Data for the bub3 strain (AID 167). The note with it: S. cerevisiae bub3 mutant strain, stronger effect = higher value. An outline of the steps:
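In this screen, a yeast mutant lacking normal mitotic checkpoint function is challenged with compound. Relative growth versus vehicle gives the inhibition value.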

The nature of assay [6]: NCI Yeast Anticancer Drug Screen. Data for the mlh1 rad18 strain (AID 175). The note with it: S. cerevisiae mlh1 rad18 strain growth inhibition, stronger effect = higher value. Summed up: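 Vehicle-treated cultures served as the reference for growth inhibition in a yeast strain carrying DNA damage repair alterations exposed to each compound.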
Where [7] appears, read: at 5.0 µM (retest, dose inferred, filed as 0.5).
Where [8] appears, read: at 50.0 µM (retest, dose inferred, filed as 5.0).

Regarding `O=c1c(Cl)c(Cl)c(=O)c2sc3cc(Cl)ccc3[nH]c1=2`, the growth inhibition in assay [1] (setting [7]) was 6%; in assay [1] (setting [8]) it was 51%; in assay [1] (at 50.0 µM), 95.5% (active); in assay [2] (setting [7]) it was 3%; in assay [2] (setting [8]), 27%; in assay [2] (at 50.0 µM) it was 95% (active). Also, the growth inhibition in assay [3] (setting [7]) is -3%; in assay [3] (setting [8]) it was 46%; in assay [3] (at 50.0 µM), 88% (active); in assay [4] (setting [7]), 2%; in assay [4] (setting [8]) it was 7%; in assay [4] (at 50.0 µM), 95% (active). In addition, the growth inhibition in assay [5] (setting [7]) was 6%; in assay [5] (setting [8]) it was 19%; in assay [5] (at 50.0 µM) it was 95.5% (active); in assay [6] (setting [7]), 2%; in assay [6] (setting [8]) it was 59%; in assay [6] (at 50.0 µM), 96.9% (active).
With `NC(=S)C(=Nc1ccccc1F)Nc1ccccc1F`, the growth inhibition is 2% in assay [1] (setting [7]); 85% (active) in assay [1] (setting [8]); 8.4% in assay [1] (at 50.0 µM); -8% in assay [2] (setting [7]); 31% in assay [2] (setting [8]); -9.55% in assay [2] (at 50.0 µM). The growth inhibition in assay [3] (setting [7]) was -10%; in assay [3] (setting [8]), 70% (active); in assay [3] (at 50.0 µM), 61.6%; in assay [4] (setting [7]), -6%; in assay [4] (setting [8]), 35%; in assay [4] (at 50.0 µM) it was 5.55%. Also, the growth inhibition is -1% in assay [5] (setting [7]); 81% (active) in assay [5] (setting [8]); 32.9% in assay [5] (at 50.0 µM); 20% in assay [6] (setting [7]); 87% (active) in assay [6] (setting [8]); 66.2% in assay [6] (at 50.0 µM).
As for `C/C(=N\NC(=S)N1CCCC1)c1nc2ncccc2[nH]1`, the growth inhibition was -20% in assay [1] (setting [7]); 97% (active) in assay [1] (setting [8]); 85.9% (active) in assay [1] (at 50.0 µM); -3% in assay [2] (setting [7]); 94% (active) in assay [2] (setting [8]); 84.8% (active) in assay [2] (at 50.0 µM). Moreover, the growth inhibition in assay [3] (setting [7]) is -2%; in assay [3] (setting [8]), 95% (active); in assay [3] (at 50.0 µM), 83.2% (active); in assay [4] (setting [7]), -38%; in assay [4] (setting [8]), 97% (active); in assay [4] (at 50.0 µM), 81.7% (active). Further, the growth inhibition in assay [5] (setting [7]) is -40%; in assay [5] (setting [8]), 98% (active); in assay [5] (at 50.0 µM), 87% (active); in assay [6] (setting [7]), 12%; in assay [6] (setting [8]), 97% (active); in assay [6] (at 50.0 µM), 82% (active).
`CC1Cc2ccc3c(c2C(c2ccc4c(c2)OCO4)C1C)OCO3` (stereo not given): the growth inhibition in assay [1] (setting [7]) was -4%; in assay [1] (setting [8]), -16%; in assay [1] (at 50.0 µM) it was -3.7%; in assay [2] (setting [7]), 3%; in assay [2] (setting [8]) it was -19%; in assay [2] (at 50.0 µM), -15.1%. Moreover, the growth inhibition is 1% in assay [3] (setting [7]); 14% in assay [3] (setting [8]); -5.1% in assay [3] (at 50.0 µM); -23% in assay [4] (setting [7]); -14% in assay [4] (setting [8]); -4.7% in assay [4] (at 50.0 µM). The growth inhibition is -5% in assay [5] (setting [7]); -3% in assay [5] (setting [8]); -3.35% in assay [5] (at 50.0 µM); -11% in assay [6] (setting [7]); 26% in assay [6] (setting [8]); 8.9% in assay [6] (at 50.0 µM).
For the compound `Nc1cccc2c1C(=O)c1cccc(Cl)c1C2=O`, the growth inhibition in assay [1] (setting [7]) was 31%; in assay [1] (setting [8]), 83% (active); in assay [1] (at 50.0 µM) it was 87.7% (active); in assay [2] (setting [7]) it was 3%; in assay [2] (setting [8]) it was 16%; in assay [2] (at 50.0 µM) it was 11.8%. Moreover, the growth inhibition in assay [3] (setting [7]) is 0%; in assay [3] (setting [8]) it was 14%; in assay [3] (at 50.0 µM), 21.1%; in assay [4] (setting [7]) it was 1%; in assay [4] (setting [8]), 2%; in assay [4] (at 50.0 µM), -82%. Besides, the growth inhibition was 5% in assay [5] (setting [7]); 21% in assay [5] (setting [8]); 58% in assay [5] (at 50.0 µM); 11% in assay [6] (setting [7]); 30% in assay [6] (setting [8]); 50.3% in assay [6] (at 50.0 µM).
On to `Nc1nnc2nc(C(C(=O)c3ccccc3Cl)c3nc4nnc(N)n4[nH]c3=O)c(=O)[nH]n12`, for which the growth inhibition in assay [1] (setting [7]) was -2%; in assay [1] (setting [8]), -4%; in assay [1] (at 50.0 µM), 93.8% (active); in assay [2] (setting [7]), 1%; in assay [2] (setting [8]) it was 0%; in assay [2] (at 50.0 µM), 99.8% (active). For the same compound, the growth inhibition in assay [3] (setting [7]) is -2%; in assay [3] (setting [8]), -2%; in assay [3] (at 50.0 µM) it was 41.5%; in assay [4] (setting [7]), -1%; in assay [4] (setting [8]), -2%; in assay [4] (at 50.0 µM), 74.6% (active). In addition, the growth inhibition in assay [5] (setting [7]) was -1%; in assay [5] (setting [8]), -7%; in assay [5] (at 50.0 µM), 99.5% (active); in assay [6] (setting [7]), 0%; in assay [6] (setting [8]), -4%; in assay [6] (at 50.0 µM), 96.5% (active).
As to `COc1c2c3c(ccnc3c3ccccc13)C(=O)N2C`, the growth inhibition in assay [1] (setting [7]) is 29%; in assay [1] (setting [8]), 84% (active); in assay [1] (at 50.0 µM), 83% (active); in assay [2] (setting [7]), 15%; in assay [2] (setting [8]), 72% (active); in assay [2] (at 50.0 µM), 71.3% (active). The growth inhibition is 19% in assay [3] (setting [7]); 75% (active) in assay [3] (setting [8]); 77.7% (active) in assay [3] (at 50.0 µM); -3% in assay [4] (setting [7]); 52% in assay [4] (setting [8]); 61% in assay [4] (at 50.0 µM). Besides, the growth inhibition in assay [5] (setting [7]) is 0%; in assay [5] (setting [8]), 72% (active); in assay [5] (at 50.0 µM) it was 75.6% (active); in assay [6] (setting [7]) it was 17%; in assay [6] (setting [8]) it was 76% (active); in assay [6] (at 50.0 µM) it was 75% (active).
Regarding `O=c1[nH]ncc(SCc2ccccc2)c1SCc1ccccc1`, the growth inhibition in assay [1] (setting [7]) was 8%; in assay [1] (setting [8]), 35%; in assay [1] (at 50.0 µM), 97.2% (active); in assay [2] (setting [7]), 3%; in assay [2] (setting [8]) it was 53%; in assay [2] (at 50.0 µM) it was 97.9% (active). The growth inhibition in assay [3] (setting [7]) was 1%; in assay [3] (setting [8]), 58%; in assay [3] (at 50.0 µM), 98% (active); in assay [4] (setting [7]), 8%; in assay [4] (setting [8]) it was 31%; in assay [4] (at 50.0 µM), 96.1% (active). The growth inhibition in assay [5] (setting [7]) is 14%; in assay [5] (setting [8]) it was 37%; in assay [5] (at 50.0 µM), 98.4% (active); in assay [6] (setting [7]) it was 8%; in assay [6] (setting [8]) it was 57%; in assay [6] (at 50.0 µM), 96.5% (active).
For `O=C1c2ccccc2C(=O)c2c1ccc(C(=O)O)c2-c1ccc2ccccc2c1`, the growth inhibition in assay [1] (setting [7]) is 5%; in assay [1] (setting [8]) it was 97% (active); in assay [1] (at 50.0 µM), 97.3% (active); in assay [2] (setting [7]), 26%; in assay [2] (setting [8]) it was 98% (active); in assay [2] (at 50.0 µM), 97.8% (active). The growth inhibition was 11% in assay [3] (setting [7]); 98% (active) in assay [3] (setting [8]); 97.5% (active) in assay [3] (at 50.0 µM); 13% in assay [4] (setting [7]); 96% (active) in assay [4] (setting [8]); 97.3% (active) in assay [4] (at 50.0 µM). Moreover, the growth inhibition is -3% in assay [5] (setting [7]); 98% (active) in assay [5] (setting [8]); 96.2% (active) in assay [5] (at 50.0 µM); 8% in assay [6] (setting [7]); 98% (active) in assay [6] (setting [8]); 97.2% (active) in assay [6] (at 50.0 µM).
With `FC(F)(F)c1ccccc1NC(=S)SCc1ccc2c(c1)OCO2`, the growth inhibition was 7% in assay [1] (setting [7]); 95% (active) in assay [1] (setting [8]); 98.8% (active) in assay [1] (at 50.0 µM); 8% in assay [2] (setting [7]); 98% (active) in assay [2] (setting [8]); 99% (active) in assay [2] (at 50.0 µM). For the same compound, the growth inhibition is 1% in assay [3] (setting [7]); 97% (active) in assay [3] (setting [8]); 99% (active) in assay [3] (at 50.0 µM); 2% in assay [4] (setting [7]); 96% (active) in assay [4] (setting [8]); 98% (active) in assay [4] (at 50.0 µM). For the same compound, the growth inhibition in assay [5] (setting [7]) was 3%; in assay [5] (setting [8]), 95% (active); in assay [5] (at 50.0 µM), 98.3% (active); in assay [6] (setting [7]) it was 1%; in assay [6] (setting [8]) it was 96% (active); in assay [6] (at 50.0 µM), 99% (active).
